# Screening data deposited in PubChem BioAssay by The Scripps Research Institute Molecular Screening Center.
# TCR CD3 inh: inhibitors of human TCR-CD3 interaction. inhibition, % at 9.4 µM. 0.37% of 360,000 active. AID 651800. TAMRA-labeled TCR probe fluorescence, biochemical; in the data active = inhibition above about 19%;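 also: recombinant mutant TCR 2C K166C tagged with TAMRA read by polarization; 0% = receptor in buffer alone and 100% = receptor with positive control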
# PAFAH2 FP inh: inhibitors of human PAFAH2; Q99487; inhibition, % at 3.39 µM; recombinant PAFAH2, FP-rhodamine activity probe, fluorescence polarization; 0.99% of 340,000 active; AID 492956;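 active = inhibition above the mean over all tested compounds plus 3 SD, cut at about 30% in these data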;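 also: inhibitors block probe labeling of enzyme so polarization drops; 0% = enzyme with DMSO and 100% = wells lacking PAFAH2 protein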
# PAFAH1B3 inh: blocks human PAF acetylhydrolase 1B catalytic subunit 3; Q15102; AID 492972; recombinant PAFAH1B3, FP-rhodamine probe, fluorescence polarization; inhibition, % at 3.39 µM; 0.28% of 340,000 active;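 active = inhibition above the screen-wide average of all tested compounds plus 3 SD, cut at about 25% in these data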;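 also: 0% = enzyme with DMSO only and 100% = wells lacking PAFAH1B3 protein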
# pPAFAH inh: inhibitors of human plasma PAF acetylhydrolase (pPAFAH); Q13093; recombinant pPAFAH, FP-rhodamine probe fluorescence polarization; inhibition, % at 3.39 µM; 1.5% of 330,000 active; AID 463082;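 active = inhibition above the mean inhibition across the screen plus 3 SD, cut at about 25% in these data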;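 also: inhibitors block binding of the rhodamine activity-based probe so polarization drops; 0% = enzyme with DMSO and 100% = wells lacking pPAFAH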
# PAFAH1B2 inh: blocks human PAF acetylhydrolase 1b catalytic subunit 2. P68402. recombinant PAFAH1B2, FP-rhodamine activity probe, fluorescence polarization. inhibition, % at 3.39 µM. 1.2% of 340,000 active;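 active = inhibition above the mean of all tested compounds plus 3 SD, cut at about 24% in these data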;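 also: 0% = enzyme with DMSO and 100% = wells lacking PAFAH1B2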
# Target sequence (P68402 whole entry, looked up): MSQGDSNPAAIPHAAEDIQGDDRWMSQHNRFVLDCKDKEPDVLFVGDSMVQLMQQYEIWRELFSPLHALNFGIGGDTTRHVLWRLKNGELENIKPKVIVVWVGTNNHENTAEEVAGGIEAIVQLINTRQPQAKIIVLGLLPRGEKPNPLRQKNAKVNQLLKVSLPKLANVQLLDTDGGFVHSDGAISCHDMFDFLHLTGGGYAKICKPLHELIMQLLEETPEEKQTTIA
# Numbers without * were called inactive; · = no result shown. An excerpt weighted towards active compounds, which were near 2.7% of everything screened.
SMILES,TCR CD3 inh,PAFAH2 FP inh,PAFAH1B3 inh,pPAFAH inh,PAFAH1B2 inh
COc1ccc(C(=O)/C=C/Nc2ccc(S(=O)(=O)Nc3cc(OC)nc(OC)n3)cc2)c(OC)c1,6,-3,4,3,4
CCOC(=O)c1c(C)[nH]c(C(=O)OCC(=O)Nc2cc(Cl)ccc2OC)c1C,-2,-9,3,0,0
NC(=O)Cc1nc(-c2ccc(Br)cc2)cs1,1,5,7,0,-1
COc1ccc(S(=O)(=O)N2CCN(C(=O)[C@@H]3CCC(=O)N3C3OC(=O)c4ccccc43)CC2)cc1 (stereo not given in full),-10,5,0,0,33*
Cc1ccc(C2Nc3ccc4ccccc4c3C3=C2C(=O)CC(C)(C)C3)o1 (stereo not given),·,-5,11,11,3
Cc1[nH]n(C(N)=S)c(=O)c1N=Nc1cccc(Cl)c1,-6,5,11,11,9
CCOC(=O)c1cc(-c2ccc(OC)cc2)nn1-c1ccc(C(=O)O)cc1,7,5,-7,31*,2
CCN(CC)S(=O)(=O)c1cccc(N=Nc2sc(N)nc2C)c1,1,13,4,26*,-2
Cc1ccc(OCc2nnc(NC(=O)c3ccco3)s2)cc1,4,2,5,-3,25*
CNS(=O)(=O)c1cccc(C(=O)NCC2(N3CCCCC3)CCCCC2)c1,-2,6,6,5,10
COC(=O)c1ccc(CSc2nc3scc(-c4cccs4)c3c(=O)[nH]2)o1,1,16,6,29*,11
CCCCCCCCN1C(=O)[C@@H](CC(=O)NCCCN2CCCC2=O)C[C@@]2(C(=O)OC)C1=C[C@H](C1CCCC1)O[C@@H]2C,-2,·,·,·,·
O=S(=O)(O)c1cc(O)c2cc(Nc3ccccc3)ccc2c1,19*,42*,43*,·,26*
O=C1C2CCCCN2C(=O)N1CCCCN1CCN(c2cccc(Cl)c2)CC1 (stereo not given),-5,-2,-5,25*,5
CN(C)c1cccc2c1C(=O)c1ccccc1C2=O,1,-2,4,9,4
COc1ccc(NS(=O)(=O)c2ccc(C(=O)N(C)Cc3ccc(C)o3)cc2)cc1,-2,0,9,32*,4
COc1cccc2c1C1(O)C2CCCCCCCCCC12OCCCO2 (stereo not given),0,11,0,·,25*
CC(=O)c1ccc(OCC(=O)N2CCN(S(=O)(=O)c3ccc(C)cc3C)CC2)cc1,1,0,15,32*,6
COc1ccc(C(=O)OCn2nnc3ccccc3c2=O)cc1[N+](=O)[O-],-3,15,5,-1,4
CC(=O)N1CCN(c2ccc(N3CCN(C(C)=O)[C@@H](C)C3)c(C)c2)[C@H](C)C1,7,·,·,·,·
CC1(C)CC(=O)C(C=Nc2ccc(O)c(N=CC3=C(O)CC(C)(C)CC3=O)c2)=C(O)C1,-5,55*,9,33*,1
COc1cc(/C=N/Nc2nc(C)nc3c2cnn3-c2ccccc2)ccc1O,-7,9,5,·,28*
COc1ccc(OC)c(NC(=O)CCn2ccnc2)c1,6,4,4,7,7
CCOC(=O)c1cnn(-c2ccccc2)c1-c1ccncc1,-7,3,-4,-3,-3
Cc1ccccc1NC(=O)N(C)[C@H]1C[C@H]2c3[nH]c4c(-c5ccc6c(c5)OCO6)cccc4c3CCN2C(=O)[C@H]1[C@H](C)O,2,·,·,·,·
SMILES,TCR CD3 inh,PAFAH2 FP inh,PAFAH1B3 inh,pPAFAH inh,PAFAH1B2 inh
CC(=O)c1c(C(C)=O)c(C)n(-c2ccc(C(=O)O)cc2)c1C,2,-5,5,-1,2
Nc1nonc1C(=O)NCCN=Cc1cc(Cc2ccccc2)cc(Br)c1O,·,3,6,33*,10
CCCn1c(=O)c2ccccc2n2c(Sc3nnnn3-c3ccccc3)nnc12,2,-7,8,27*,-3
Cc1ccc2nc(-c3ccc(F)cc3)c(Cc3ccsc3)n2c1,0,·,·,·,·
COc1ccc(C(=O)Nc2ccccc2C(=O)Nc2ccccc2C(=O)O)cc1,-4,-3,6,-16,-7
CCc1cc(C)cc(OCCOc2ccccc2/C=N/NC(C)=O)c1,2,3,4,5,1
O=C(O)c1cc(S(=O)(=O)NC(Cc2c[nH]c3ccccc23)C(=O)O)ccc1Cl (stereo not given),0,7,5,6,25*
COc1cc2cc(C(C)(C)O)oc(=O)c2cc1OC,6,-13,9,33*,11
